Assay results from PubChem BioAssay AID623959 (National Center for Advancing Translational Sciences (NCATS), 2012).
Hit rate of the full screen: of about 1,400 compounds, fewer than 10 were called active. Not shown: some 8% with an inconclusive outcome. The call rests on the fitted dose curve; in most records, active means well fitted curve in the direction sought with a large enough effect; inconclusive means small, poorly fitted or top-dose-only effect, or another doubt; inactive means no such curve, though single readings can be large or run the other way. A selection follows.

biological target: Transient receptor potential cation channel subfamily V member 1 (Homo sapiens) (UniProt Q8NER1); assay: qHTS Assay for Compounds that Act as Potentiators of the Vanilloid Receptor 1: Hit Validation; conditions: TRPV1-expressing cells, Fluo-8 calcium influx, capsaicin EC20; series mostly up to 42.1 µM; activity change, positive = potentiation: at the top concentration; further: % of control where 0% means no effect
Source text: The transient receptor potential ion channel, family V, number 1, (TRPV1) is one of the most important molecular transducers of painful stimuli and a potential target for analgesic drug development. Although recent clinical trials with orthosteric antagonists have not produced a successful drug because of a hyperthermia side effect and their tendency to block thermal noxious pain, this ion channel is undeniably well placed in the pain pathway, and the idea of blocking pain signals before they enter the CNS is an excellent concept and of proven efficacy when TRPV1 agonists are used. We propose a new approach involving allosteric modulation to impose an activity-dependent constraint within the context of inflammation and tissue damage that would alter the responsiveness of the channel in a way that an orthosteric vanilloid antagonist cannot achieve. We believe that the allosteric modulator approach has not been explored for this target. The main goal of this proposal is to identify additional, new, potent allosteric modulators of TRPV1 that can be used to investigate TRPV1 function. Our recent report provides evidence of proof of concept, but the compounds are just at the edge of utility in terms of potency. […] The question of whether they can be used as analgesic agents is complex, but if suitable compounds are identified then testing for analgesic properties will be conducted. Compounds identified as agonists were re-tested in the primary screen for hit validation. NIH Chemical Genomics Center [NCGC] NIH Molecular Libraries Probe Centers Network [MLPCN] MLPCN Grant: MH089480 Assay Submitter (PI): Michael Iadarola, National Institute of Dental and Cranofacial Research
Upon TRPV1 activation in TRPV1 cells, the channel opens and extracellular cations flow through the channel into the cytosol. A calcium binding dye (Fluo-8) becomes fluorescent when bound to calcium. This dye is pre-loaded into cells and is used as a marker for calcium influx. The amount of accumulated calcium is precisely quantified using the FDSS kinetic reader and the calcium dye. For the HTS assay, freshly prepared cells are plated at a density of 2000/well in 3 ul medium in 1536-well plates and cultured overnight at 35.5C. Cells will be loaded with 1 ul of the homogeneous calcium dye (ABD Bioquest) at room temperature for 40 to 90 minutes. Plates will be loaded into the FDSS kinetic reader and a 1 sec / cycle for 10 second baseline signal will be measured. Compound library will then be added with a pintool at 23 nl and measured kinetically for 3 minutes. This portion of the read is considered the agonist portion of the screen. Following the 3 minutes of incubation, an on board pipettor will deliver 1 ul of capsaicin for a final concentration equal to the EC20. Signal will be measured kinetically for an additional 2 minutes. This portion of the read is considered the allosteric enhancer portion of the screen. The FDSS reader has a standard filter set capable of measuring calcium bound Fluo-8 (ex=480 and em=520 nm).

Chain of Transient receptor potential cation channel subfamily V member 1 (Homo sapiens) (Q8NER1 whole entry, looked up): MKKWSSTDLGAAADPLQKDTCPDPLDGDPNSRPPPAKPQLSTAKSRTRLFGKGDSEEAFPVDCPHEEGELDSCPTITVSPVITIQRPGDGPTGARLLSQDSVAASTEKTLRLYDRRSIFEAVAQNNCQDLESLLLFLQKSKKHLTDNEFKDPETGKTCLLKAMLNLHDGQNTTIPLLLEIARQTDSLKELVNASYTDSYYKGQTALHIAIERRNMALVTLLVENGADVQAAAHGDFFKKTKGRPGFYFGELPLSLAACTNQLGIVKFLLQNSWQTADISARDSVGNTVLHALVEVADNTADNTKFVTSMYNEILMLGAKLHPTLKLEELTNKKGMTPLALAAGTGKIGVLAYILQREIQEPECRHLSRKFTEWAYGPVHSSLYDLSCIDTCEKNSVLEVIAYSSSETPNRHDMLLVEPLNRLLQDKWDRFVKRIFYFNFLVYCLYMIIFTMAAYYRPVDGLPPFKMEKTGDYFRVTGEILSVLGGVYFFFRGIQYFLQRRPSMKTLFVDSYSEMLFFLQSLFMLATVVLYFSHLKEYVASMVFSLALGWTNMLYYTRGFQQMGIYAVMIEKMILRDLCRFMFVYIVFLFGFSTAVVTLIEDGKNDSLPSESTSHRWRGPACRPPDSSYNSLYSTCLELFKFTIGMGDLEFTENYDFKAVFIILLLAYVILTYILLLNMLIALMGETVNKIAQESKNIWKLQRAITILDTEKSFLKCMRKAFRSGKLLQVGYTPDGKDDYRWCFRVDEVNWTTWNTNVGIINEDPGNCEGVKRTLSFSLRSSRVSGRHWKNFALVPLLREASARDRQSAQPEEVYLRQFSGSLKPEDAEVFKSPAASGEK

Activity change, positive = potentiation, inactive:
CC(=O)c1cccc(NC(=O)N2C3CCC2CC(NC(=O)Nc2ccccc2)C3)c1 (configuration not stated) 4.86%
N#Cc1ccccc1N1CCN(C(=O)c2ccc(NC(=O)c3ccc(Br)o3)cc2)CC1 -2.51%
Cc1[nH]c2ccccc2c1CCN(Cc1cccnc1)C(=S)Nc1ccc(F)cc1 -6.06%
COc1ccc(OC)c(NC(=O)CCN2C(=O)c3ccccc3C2=O)c1 4.29%
Cc1c(=O)n(OCc2ccccc2F)c2ccccc2[n+]1[O-] 0.445%
COc1ccc(C(=O)Nc2ccc3ncccc3c2)cc1 -33.5%
CCN(CC(=O)Nc1ccccc1OC)CC(=O)Nc1sccc1C#N 5.9%
CC(=O)c1cccc(Nc2nc(-c3ccccc3)nc3ccccc23)c1 -6.61%
Cc1c(N=c2scc(-c3ccccc3)n2C)c(=O)n(-c2ccccc2)n1C 4.71%
COc1ccccc1-c1cc2ccccc2[nH]1 -5.83%
CN(c1ccccc1)S(=O)(=O)c1ccc(Cl)c(C(=O)NCCc2c[nH]c3ccccc23)c1 -6.03%
COc1ccc(CCNC(=O)c2noc3c2CCCC3)cc1OC -9.36%
O=C(Nc1ccccc1)Nc1nnc(SCc2ccc(Cl)cc2)s1 13.8%
Cn1cccc1C(=O)NC(=O)COC(=O)c1cc([N+](=O)[O-])ccc1Cl 8.04%
NC(=O)c1ccc(-n2nnnc2Oc2ccccc2C(=O)N2CCOCC2)cc1 1.65%
CC(C)(C)OC(=O)NCCCC[C@H](NC(=O)c1nc[nH]c1C(=O)NCc1ccc(CNC(=O)OC(C)(C)C)cc1)C(=O)OC(C)(C)C 0.195%
CC(=O)N1CCN(c2ccc(NC(=O)C(c3ccccc3)c3ccccc3)cc2)CC1 -5.18%
Cc1ccc(NCc2n[nH]c(=S)n2-c2ccccc2)c(C)c1 9.07%
CCCN1C(=O)/C(=C/c2ccncc2)SC1=S -8.91%
Cc1ccc(OCC(=O)c2c[nH]c3ccccc23)c([N+](=O)[O-])n1 -9.4%
O=C(N/N=C/c1cccnc1)c1ccc2c(c1)OCO2 -7.94%
CCc1ccc(OCCCC(=O)NCc2ccccc2)cc1 -4.09%
COc1ccc(C(=O)Nc2ccc3ccccc3c2)cc1 -32.9%
CC(=O)NCC(=O)N(Cc1ccco1)C1(C(=O)NC2CCCC2)CCCCC1 2.18%
CCO[C@H]1OC(C(=O)NC2CC2)=C[C@@H](c2c[nH]c3ccccc23)[C@@H]1CCCO -2.5%
COCCNC(=O)CSc1nc2ccccc2c(=O)n1CC1CCCO1 (configuration not stated) 0.611%
O=C(O/N=C1\CCS(=O)(=O)c2sccc21)c1c(F)cccc1F 6.48%
